# From PubChem BioAssay (NCI)
# About 83,000 compounds went through this panel and 20% of them were active in at least one assay; those are over-represented in the sample as a whole.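 Interpretation: 100, growth as untreated; towards 0, rising growth inhibition; 0, no net growth; 0 to -100, cell death. Compounds scoring below 10 were considered active.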 Values without a mark were called inactive. The source made the active and inactive calls.
# Experiments:
# Test in all cases: NCI-60 one-dose screen, 48 h (100 = growth as untreated, 0 = no growth, -100 = all killed)
# Conditions in all cases: 10 µM unless noted
# SK-MEL-2 melanoma = system: SK-MEL-2 melanoma
# SN12C renal = system: SN12C renal
# UO-31 renal = system: UO-31 renal
# TK-10 renal = system: TK-10 renal
# ACHN renal = system: ACHN renal
# CAKI-1 renal = system: CAKI-1 renal
# A498 renal = system: A498 renal
# CCRF-CEM leukemia = system: CCRF-CEM leukemia
# MOLT-4 leukemia = system: MOLT-4 leukemia
# EKVX NSCLC = system: EKVX NSCLC
Structure (SMILES),growth (SK-MEL-2 melanoma),growth (SN12C renal),growth (UO-31 renal),growth (TK-10 renal),growth (ACHN renal),growth (CAKI-1 renal),growth (A498 renal),growth (CCRF-CEM leukemia),growth (MOLT-4 leukemia),growth (EKVX NSCLC) [%]
Nc1ccc(C(=O)/C=C/c2ccccc2)cc1,91.6%,98.4%,62.1%,85.2%,105%,98.5%,101%,58.7%,75.4%,
Oc1ccc(Cl)cc1Cc1cc(Cl)ccc1O,5.31% (active),11.4%,22.9%,113%,26.1%,83.5%,63.6%,22.7%,41.3%,
O=C1c2ccccc2Cc2cccc(Cl)c21,87.5%,97.3%,82.9%,89.6%,98.9%,99.1%,,98.8%,39.6%,
O=[N+]([O-])/C(=C/c1ccccc1)c1ccccc1,107%,103%,84.4%,89.5%,101%,106%,107%,97.5%,99%,
N#CC1c2ccccc2C=CN1C(=O)CCCl (stereo unspecified),94.1%,107%,60.6%,14.9%,,,132%,,81.3%,
N#Cc1c2ccccc2nc2ccccc12,125%,93.5%,77.5%,,,98%,67.1%,98.2%,97.1%,
CN1CSC(=S)N(Cc2ccccc2)C1,73.3%,99.9%,69.5%,28.6%,,80%,145%,59.3%,64.5%,
Oc1ccc(Br)cc1Sc1cc(Br)ccc1O,54.4%,23.9%,32.9%,115%,47.8%,99.7%,,34.3%,40.4%,
CCOC(=O)c1[nH]c(C#N)c(C(=O)OCC)c1C,,92.5%,90.2%,104%,101%,94.7%,96.7%,97.3%,,93.3
Nc1ccc(Oc2ccccc2)c(Cl)c1,105%,107%,72.1%,96.1%,101%,100%,,102%,97.9%,
Oc1ccc2c(c1)CCc1ccccc1-2,115%,107%,90.3%,100%,,101%,,97.3%,103%,
O=C(OC12CC3CC(CC(C3)C1)C2)c1ccc(NCc2cc(O)ccc2O)cc1,-19.9% (active),-3.25% (active),-100% (active),-95.9% (active),-89.7% (active),-92.5% (active),,-23.7% (active),-19.5% (active),
Oc1c(Cl)cc(Cl)cc1C(c1cc(Cl)cc(Cl)c1O)C(Cl)(Cl)Cl,-33.9% (active),0.98% (active),-21.4% (active),13%,-19.7% (active),,-26.6% (active),8.74% (active),3.86% (active),
O=C(CBr)c1ccc(OC(=O)c2ccccc2)cc1,111%,103%,,117%,97.5%,100%,74.4%,67.6%,95.3%,
N=C1C=C(N)C(=O)c2ccccc21,-53.6% (active),-66.9% (active),-86.3% (active),-67.5% (active),-81.6% (active),-47.7% (active),,3.15% (active),-25% (active),
O=C1/C(=C/c2ccccn2)CCc2ccccc21,105%,102%,101%,95.4%,,84.8%,77.7%,,49%,
COc1cc2c(c(OC)c1OC)-c1ccc(NCc3ccccc3)c(=O)cc1[C@@H](NC(C)=O)CC2,19.2%,20.3%,34.4%,26%,,28.8%,-17.3% (active),10.1%,3.29% (active),
COc1cccc2c1C(=O)c1c(O)c3c(c(O)c1C2=O)C[C@@](O)(C(=O)CO)C[C@@H]3OC1CC(OC(C)=O)C(OC(C)=O)C(C)O1 (stereo partly specified),,-6.25% (active),-38.2% (active),-36.3% (active),-92.2% (active),-40.5% (active),-19.1% (active),-48.6% (active),-53.2% (active),30.5
COc1cc(/C=C2\SC(=S)N(/C=C/c3nc4ccccc4[nH]c3=O)C2=O)cc(OC)c1OC,81.1%,98.2%,2.14% (active),70.1%,82.4%,87.2%,,91.7%,91.2%,
CN(C)c1ccc(C(C#N)(c2ccccc2)c2ccc(N(C)C)cc2)cc1,85.2%,14.4%,53%,71.8%,49.3%,79.4%,,,68.5%,
O=[N+]([O-])c1cc(-c2ccccc2)c(O)c([N+](=O)[O-])c1,75.2%,73.7%,,89.2%,87.7%,,82.3%,16.3%,71.9%,
O=C1CSC(=S)N1Cc1cccnc1,85.8%,103%,71%,9.3% (active),,63.9%,,12.9%,51.4%,
CCCCCCCCCCCC1=NCCCN1CCCC,107%,98.4%,84.3%,108%,104%,111%,,87.4%,92%,
CCCCCCCCCCCCCCCCCC1=NCCCN1CCO,111%,96.8%,93.4%,116%,,105%,,97.4%,102%,
c1ccc(-c2cc3cc4ccccc4cn3c2)cc1,90.1%,87.6%,60.9%,101%,89.6%,84.7%,,90.2%,83.2%,
CCCCCCCCCCCC[n+]1ccccc1 (tested in a mixture with another compound),-83.5% (active),-15.9% (active),1.25% (active),-47.5% (active),22.2%,,42%,-2.6% (active),-30.6% (active),
COc1ccc2nc3cc(Cl)ccc3c(NCCCCCN3CCCCC3)c2c1,-71.8% (active),10.3%,-40.6% (active),-9.41% (active),-67.7% (active),-50.3% (active),,-27.6% (active),-19.5% (active),
C/C(=N\NC(=S)N1CC2CCC(CC2)C1)c1ccccn1,13.7%,4.27% (active),-8.11% (active),21.6%,,0.118% (active),,3.63% (active),3.87% (active),
CC(C)(C)CC(C)(C)c1ccc(OCCOCCSC(=N)N)cc1,85%,55%,53.2%,78%,,65.3%,75.3%,0.0306% (active),14.4%,
